# Source: PubChem BioAssay (Tox21)
# Records with an inconclusive call do not appear. Active and inactive are the calls of the source. Calls come from the whole dose curve; as a rule, active = well fitted cell-killing curve with a large enough effect in the repeat runs; inconclusive = weak or mixed curves, or effect the other way; inactive = flat fitted curve, though single readings scatter.
# Assay: qHTS assay to identify small molecule antagonists of the constitutive androstane receptor (CAR) signaling pathway - cell viability counter screen (AID 1224837); note: nearly all actives have a fitted effect of over 45% in size
# Settings: HepG2-CYP2B6-hCAR viability, CellTiter-Fluor, 23 h, co-treated with 50 nM CITCO; series mostly up to 92.4 µM
# From the text: National Center for Advancing Translational Sciences [NCATS]
# NIH Chemical Genomics Center [NCGC]
# U.S. Environmental Protection Agency [EPA]
# National Institutes of Environmental Health Sciences [NIEHS]
# National Toxicology Program [NTP]
# U.S. Food and Drug Administration [FDA]
# The constitutive androstane receptor (CAR) is a nuclear receptor which regulates multiple drug metabolizing enzymes (DMEs) and transporters. Activating CAR will generally increase the transcription and subsequent translation of CYP2B6 and CYP3A4. These two DMEs represent about 50% of the drug metabolizing potential in the body. When CAR is deactivated, the metabolizing potential in the body will decrease, subsequently increasing the toxicity in the body or lowering the therapeutic potential of a pro-drug. Recently, there have also been studies performed indicating CARs role in energy metabolism and cancer therapy. Therefore, inhibiting CARs activity could have a potential effect on diabetes and cancer. Identifying environmental toxins and compounds which modulate CAR, through the use of the Tox21 10K compound collection, will be an important step in determining the toxicity and potential therapeutic effects these factors will have on the human body. To differentiate true CAR antagonists from cytotoxic substances, the assay is multiplexed with a cell viability assay.
# Tox21 Assay Protocol Summary:
# A double-stable (hCAR and CYP2B6-2.2kb) transfected cell line, derived from human hepatoma (HepG2) cells, was utilized for the duration of the quantitative high-throughput screens. The HepG2-CYP2B6-hCAR cells were dispensed at 2500 cells/4 uL/well in 1536-well white solid bottom plates using a Multidrop Combi. After the assay plates were incubated at 37 C/5% CO2 for 4 hrs, 23 nL of compounds at 15 concentrations (from 5-48 columns) or positive control (from 1 to 4 columns) were transferred to the assay plates using a Pintool station. One uL of CITCO (final concentration = 50 nM) was added, using a Flying Reagent Dispenser, inside each well. After a 23 hr incubation period at 37 C/5% CO2, 1 uL of CellTiter-Fluor reagent was added into each well of the assay plates using a Flying Reagent Dispenser. The fluorescence intensity in the plates was then measured using a ViewLux plate reader.
# % is set by controls: 0 for no effect and ±100 for the full control effect.
Compound,outcome,"activity change, negative = cytotoxicity"
CCCCC(CC)COC(=O)CC#N (stereo not given),inactive,
O=C(O)CCC(=O)Nc1ccc(S(=O)(=O)Nc2nccs2)cc1,inactive,
C/C(=N\O)c1ccc(OCC(=O)N2CCCCC2)cc1,inactive,
CC[C@@]1(c2ccccc2)NC(=O)N(C)C1=O,inactive,
CCCCc1ccc(Cl)cc1,inactive,
Cc1ccc(O)c([N+](=O)[O-])c1,inactive,
CC(CC(=O)Cl)CC(C)(C)C (stereo not given),inactive,
NNC(=O)CCCCC(=O)NN,inactive,
CCC(=O)OCCOc1ccccc1,inactive,
C=CC(=O)CC,inactive,
CCO/C=C1\N=C(c2ccccc2)OC1=O,inactive,
O=C(O)COc1ccc2ccccc2c1,inactive,
CCCCCCCCCCCC(C)=O,inactive,
CCCCCCCCCCCCCC(=O)OCC,inactive,
COC(=O)N/N=C/c1c[n+]([O-])c2ccccc2[n+]1[O-],inactive,
CCCCN1C(=O)c2ccccc2C1=O,inactive,
CCCCCC(CC)OC(=O)CCCOc1ccc(Cl)cc1Cl (stereo not given),inactive,
O=S(=O)(O)CC(O)CCl (stereo not given),inactive,
CC(=O)SCC(CC(=O)c1ccc(C)cc1)C(=O)O (stereo not given),inactive,
C[C@H]1COc2c(C3(N)CC3)c(F)cc3c(=O)c(C(=O)O)cn1c23,inactive,

Compound,outcome,"activity change, negative = cytotoxicity"
CCOC(=O)CC,inactive,
N=C(N)S(=O)O,inactive,
COc1cc(NS(=O)(=O)c2ccc(N)cc2)ncn1,inactive,
COC(=O)c1ccccc1Cl,inactive,
CCO[Si](CC(C)C)(OCC)OCC,inactive,
CC(=O)c1ccc(O)c(C(N)=O)c1,inactive,
CC(C)(Sc1cc(C(C)(C)C)c(O)c(C(C)(C)C)c1)Sc1cc(C(C)(C)C)c(O)c(C(C)(C)C)c1,inactive,
Cc1ccc2cccnc2c1,inactive,
NC(=O)CC[C@@H](N)C(=O)O,inactive,
Cc1cc(C)c(N)c(Cl)c1,inactive,
CC(C)(C)OC(=O)c1ccccc1C(=O)O,inactive,
CC(CN1CC(=O)NC(=O)C1)N1CC(=O)NC(=O)C1 (stereo not given),inactive,
C/C=C(\C)C(=O)OC/C=C(\C)CCC=C(C)C,inactive,
CCC(C)c1nccnc1OC (stereo not given),inactive,
C=CCCCCCCCCCCCCCC,,-0.461% [at 19 µM] (inactive)
CCc1ccc(CC)cc1,inactive,
C=C(C)C(=O)OCCCC,inactive,
C[C@@H]1NC(=O)[C@@H](N)CNC(=O)[C@H](C2CCNC(N)=N2)NC(=O)/C(=C/NC(N)=O)NC(=O)[C@H](CNC(=O)C[C@@H](N)CCCN)NC1=O (stereo not given in full),,0.72% [at 0.349 µM] (inactive)
CNC(C)=O,inactive,
CSC(=O)c1cccc2nnsc12,inactive,
